PP5 primary – PP5 (human) phosphatase inhibition | AID 1987 | purified PP5c, OMFP substrate fluorescence | 320,000 tested, 0.18% active | P53041 | inhibition, % at 6.7 µM;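 active = inhibition above the campaign's mean inhibition across all tested compounds plus 3 SD, cut at about 9.5% in these data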;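 also: 0% = DMSO only and 100% = 100 µM cantharidin control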
NadD inh – inhibitors of Staphylococcus aureus NadD. inhibition, % at 20 µM. purified NadD enzyme, colorimetric absorbance read-out. AID 602399. 360,000 tested, 0.78% active; in the data active = inhibition above about 26%
PREPL inhibitor – inhibits the human prolyl oligopeptidase-like enzyme | Q4J6C6 | recombinant PREPL, fluorescence polarization activity-based probe | inhibition, % at 5.96 µM | 320,000 tested, 0.68% active | AID 2751; in the data active = inhibition above about 43%;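 also: 0% = enzyme with DMSO and 100% = wells lacking enzyme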
Target sequence (Q4J6C6 whole entry, looked up): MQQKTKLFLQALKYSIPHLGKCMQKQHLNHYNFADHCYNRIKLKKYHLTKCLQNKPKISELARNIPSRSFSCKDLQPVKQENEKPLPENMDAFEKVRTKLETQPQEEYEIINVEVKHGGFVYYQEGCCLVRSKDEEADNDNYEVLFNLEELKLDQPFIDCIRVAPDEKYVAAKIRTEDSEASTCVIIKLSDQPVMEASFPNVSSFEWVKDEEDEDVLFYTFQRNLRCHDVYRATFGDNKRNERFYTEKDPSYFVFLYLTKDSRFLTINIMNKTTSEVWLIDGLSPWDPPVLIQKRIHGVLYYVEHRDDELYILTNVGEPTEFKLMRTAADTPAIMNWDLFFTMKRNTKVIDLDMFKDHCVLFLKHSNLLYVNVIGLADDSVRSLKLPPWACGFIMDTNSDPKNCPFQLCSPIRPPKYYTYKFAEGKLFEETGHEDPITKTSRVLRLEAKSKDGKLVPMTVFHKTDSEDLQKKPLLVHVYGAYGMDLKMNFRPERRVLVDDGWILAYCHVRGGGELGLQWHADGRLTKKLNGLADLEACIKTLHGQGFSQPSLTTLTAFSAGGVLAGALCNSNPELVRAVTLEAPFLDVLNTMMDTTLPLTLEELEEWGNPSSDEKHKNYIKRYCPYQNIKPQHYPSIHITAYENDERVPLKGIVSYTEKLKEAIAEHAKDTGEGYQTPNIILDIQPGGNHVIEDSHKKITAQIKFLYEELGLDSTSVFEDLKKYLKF
Rpn11 inh – Rpn11 (human) deubiquitinase inhibition | O00487 | human 26S proteasome, Ub4-pepOG fluorescence polarization; 20S core pre-blocked with epoxomicin | inhibition, % at 20 µM | 360,000 tested, 0.59% active | AID 588493;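 active = inhibition at 20 µM, scaled to each plate's controls, above about 33%, limit read from the data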
PP1 inh – PP1-alpha (human) inhibition in PP5 counter-screen; purified PP1alpha, OMFP fluorescence; inhibition, % at 6.7 µM; 320,000 tested, 0.9% active; AID 2235;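 active = inhibition above the mean inhibition of all tested compounds plus 3 SD, computed separately for each screening campaign, cut at about 15% in these data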
NadD inh conf – confirmation of Staphylococcus aureus NadD inhibitors | purified S. aureus NadD, colorimetric enzyme assay | inhibition, % at 20 µM | 2,000 tested, 13% active | shares compounds with NadD inh; in the data active = inhibition mostly above about 42%, no sharp cut-off; inactive = mostly below about 42%
* hit, by the source's call; nt = no result shown; ! = not confirmed by another sample. In the library only some 2.4% were active in any assay of this set; here they are far more common.

SMILES | PP5 primary | NadD inh | PREPL inhibitor | Rpn11 inh | PP1 inh | NadD inh conf
C#Cc1ccc([C@@H]2C=C(C(=O)NCc3ccccc3)O[C@H](OCCCCO)C2)cc1 | 5.2 | 39.1* | 6.1 | 11.4 | 8.4 | 32.6
COc1ccc(Cc2nc3ccc(C(=O)NCCCSC)cc3o2)cc1OC | -1.4 | -2.2 | -5.2 | -7.8 | -1.8 | nt
CCCCNC(=S)NNC(=O)c1cccnc1 | 2.2 | 1.8 | -2.0 | -3.1 | -1.3 | nt
Cc1nn(C(C)(C)C)c(NC(=O)c2ccccc2)c1C#N | 1.9 | -1.0 | 9.5 | -0.5 | 0.2 | nt
N#C/C(=C\c1cccc(OCC(=O)O)c1)c1nc2ccccc2[nH]1 | 1.8 | 9.9 | 42.8 | -3.0 | 1.9 | nt
Cc1ccc(NC(=O)c2cc(C(=O)c3cc(Cl)ccc3O)cn(-c3ccc(C)cc3)c2=O)cc1 | -0.1 | 31.1* | -1.1 | 17.5 | 3.2 | -10.7
Cc1nc(-c2ccccc2)sc1-c1nc(-c2cccnc2)ncc1S(=O)(=O)c1ccccc1 | 2.0 | 4.6 | 5.8 | -1.2 | 4.8 | nt
CCOC(=O)c1c(C)n(CCOc2ccccc2)c2ccc(O)cc12 | -3.3 | -1.8 | -5.0 | -11.5 | 12.1 | nt
O=C(Nc1c(C(=O)c2ccccc2)oc2ccccc12)c1cc(-c2ccccc2O)n[nH]1 | 0.8 | 33.6* | 1.2 | -2.6 | 1.4 | 32.0
COc1ccc(C(=O)Nc2cccc(-c3cc4ccccc4oc3=O)c2)cc1[N+](=O)[O-] | 2.1 | 34.6* | -14.5 | 1.3 | 16.5* | 10.4
O=C(c1ccc(-c2nnc(Nc3cccc(Cl)c3)c3ccccc23)cc1)N1C[C@H]2C[C@H](C1)c1cccc(=O)n1C2 | 1.4 | 28.0* | 20.9 | 7.0 | 0.9 | -2.9
COc1ccc(C(=O)OCC(=O)c2ccc(S(=O)(=O)N3CCCCC3)cc2)c(OC)c1 | nt | -6.6 | nt | 3.0 | nt | nt
COC(=O)C1=C(C)NC(=O)/C1=C\c1cc(C)n(-c2ccc(F)cc2)c1C | 4.8 | 6.0 | 13.6 | 6.6 | 1.9 | nt
Cc1ccccc1-n1c(-c2ccncc2)n[nH]c1=S | 1.3 | 2.9 | -9.6 | 3.5 | -6.0 | nt
COc1ccc(NC(=O)N(C)[C@H]2C[C@H]3c4[nH]c5ccc(-c6ccc(OC)cc6)cc5c4CCN3C[C@H]2[C@H](C)O)cc1 | nt | 17.5 | nt | 18.4 | nt | nt
O=C1C(Nc2cccc(O)c2)=C(N2CCCCC2)C(=O)c2ccccc21 | 7.9 | -2.0 | 27.4 | -23.3 | -2.5 | nt
C=CCn1c(SCC(=O)Nc2ccccc2C)nnc1-c1ccncc1 | 2.4 | 48.7* | -7.3 | 1.8 | -0.5 | 6.3
Cn1c2ccccc2c(=O)c2ccc(NCCc3cccs3)cc21 | nt | 35.7* | 32.7 | -77.2 | nt | 3.0
CC(c1ccccn1)N(C)C(=O)c1ccc2nc(Cc3ccccc3F)oc2c1 (stereo not drawn) | -0.1 | 2.2 | 3.1 | 6.4 | -3.8 | nt
CC(=O)c1ccccc1NC(=O)CN1C(=O)CS/C1=C\c1nc(-c2ccc(C)cc2)cs1 | -4.1 | 46.1* | 7.7 | 10.2 | -11.4 | 1.5
C/C(=N\NC(=O)c1cccc(N/N=C(\C)c2ccccc2)c1)c1ccccc1 | 1.4 | 20.2 | 17.1 | 3.3 | 2.2 | nt
CCC(C)Sc1ccc(-c2nc3ccc(C)cn3c2NCc2ccccc2)cc1OC (stereo not drawn) | 7.0 | 2.9 | 7.1 | 2.1 | 12.3 | nt
CC1(c2nnnn2-c2ccc3c(c2)OCCO3)CCC(=O)N1CCCn1ccnc1 (stereo not drawn) | nt | 0.8 | nt | nt | nt | nt
Cc1cc(C)c(S(=O)(=O)Nc2ccccc2)c(C)c1 | nt | -2.2 | nt | -1.0 | nt | nt
CC(OC(=O)CCc1nc2ccccc2c(=O)[nH]1)C(=O)c1ccc(Br)cc1 (stereo not drawn) | 0.5 | 1.8 | -16.6 | 8.0 | -2.0 | nt
SMILES | PP5 primary | NadD inh | PREPL inhibitor | Rpn11 inh | PP1 inh | NadD inh conf
O=c1[nH]c(C2CCN(S(=O)(=O)/C=C/c3ccccc3)CC2)nc2c1nnn2Cc1ccc(F)cc1 | 2.6 | 35.1* | 21.0 | 2.3 | 16.6* | 35.4
Cc1ccc(S(=O)(=O)N2CCC(C(=O)N3CCCCCCC3)CC2)cc1C | nt | -1.8 | nt | 4.9 | nt | nt
O=C(/C=C/c1ccco1)NC(=S)Nc1cccc(-c2nc3ccccc3o2)c1 | 0.2 | 30.7* | -17.4 | 16.6 | 11.7 | -4.9
O=C(NNC(=O)c1cc(-c2ccc(Br)cc2)nc2ccccc12)c1csc(N2CCOCC2)n1 | nt | 31.2* | nt | -1.3 | nt | 30.4
Cc1csc(N=Cc2ccc([N+](=O)[O-])o2)n1 | nt | 36.3* | nt | -12.1 | nt | 22.5
Nc1[nH]c(C(=O)c2ccccc2)c(-c2ccc(Cl)cc2Cl)c1C(=O)c1ccc(Cl)c(Cl)c1 | nt | 35.5* | nt | nt | nt | 4.8
O=C(c1ccc2c(=O)n(Cc3ccco3)c(=S)[nH]c2c1)N1CCN(c2ccccc2)CC1 | 0.0 | 28.0* | 5.9 | -2.5 | -1.4 | 23.7
O=c1c(-c2ccc(Br)cc2)coc2c(CN3CCCCC3)c(O)ccc12 | nt | 2.0 | nt | 2.7 | nt | nt
COc1ccc(N/C=C2\C(=O)CCc3c2oc2cc(Cl)c(O)c(Cl)c32)cc1 | 0.7 | 44.5* | 35.9 | nt | -2.6 | -1.6
CCCc1cc(=O)[nH]c(SCC(=O)N2N=C(c3ccc(Cl)cc3)CC2c2ccco2)n1 (stereo not drawn) | -2.1 | 35.3* | -1.0 | 37.1 | -1.5 | 49.5*
CCOc1cc(/C=N/Nc2nc(C)cc(=O)[nH]2)ccc1O | -0.6 | -5.4 | 20.0 | -2.6 | -2.0 | nt
COCOCCn1cc(CN2CCS(=O)(=O)N(Cc3ccc(-c4ccncc4)cc3)C(CC(C)C)C2=O)nn1 (stereo not drawn) | nt | 8.9 | nt | -1.8 | nt | nt
Cc1cc2cc(CNC(=O)c3ccco3)ccc2n1C | 2.4 | 10.2 | 38.0 | -21.0 | 8.6 | nt
N#C/C(=C\c1ccc(Oc2ccc(C(F)(F)F)cc2[N+](=O)[O-])cc1)c1nc2ccccc2[nH]1 | 5.1 | 40.4* | 36.7 | 15.0 | 9.6 | 11.0
COc1cc(Br)cc(/C=C/c2ccc3cccc(O)c3n2)c1O | 4.2 | 34.1* | 35.4 | 0.5 | 8.5 | 26.5
COc1ccccc1C(=O)Nc1ccc(Oc2nnc(-c3ccc(C)cc3)c3ccccc23)cc1 | 1.7 | 52.2* | 2.0 | -0.3 | 12.9 | 16.9
O=[N+]([O-])c1ccccc1/C=C/C=N/n1c(-c2cc(-c3ccccc3)n[nH]2)n[nH]c1=S | 0.4 | 41.8* | 9.0 | 5.0 | 4.0 | 9.0
COc1ccc(S(=O)(=O)N(C)C[C@@H]2OCCCC[C@H](C)Oc3ccc(NC(=O)Nc4ccc(C(F)(F)F)cc4)cc3C(=O)N([C@H](C)CO)C[C@H]2C)cc1 | nt | 30.3* | nt | 2.9 | nt | -3.0
O=C(COC(=O)Cc1ccccc1F)NCCNC(=O)COC(=O)Cc1ccccc1F | 2.3 | -1.0 | 11.4 | -2.8 | 3.9 | nt
O=C1OC(c2ccc3ccccc3c2O)(c2ccc3ccccc3c2O)c2ccccc21 | nt | 41.1* | nt | -5.1 | nt | 81.8*
O=C(Nc1ccc([N+](=O)[O-])cc1)Nc1nc(-c2ccc(Cl)s2)cs1 | 1.4 | 51.0* | 4.7 | 2.0 | 12.7 | 5.0
